# High-throughput results from PubChem BioAssay.
# TDP1 cell CPT = qHTS for Inhibitors of human tyrosyl-DNA phosphodiesterase 1 (TDP1): qHTS in cells in presence of CPT. chicken DT40 Tdp1-/-;hTDP1 cells + 20 nM CPT, ATP luminescence, 48 h. Potency, µM (doses to about 46.2 µM), for the others: at the top dose activity change, negative = growth inhibition, actives largely listed as inhibitors. 420,000 compounds, 12% hits. AID 686979, 2013; note: potency is the fitted concentration of half-maximal effect; nearly all actives have a fitted effect of over 55% in size
#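 Cell growth measured by CellTiter-Glo luminescence after a minimum 48 h, 37 C compound exposure with 20 nM CPT in Tdp1-knockout DT40 cells stably expressing hTDP1, seeded 400/well; qHTS titration format.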
# HT1080 IDH1KD tx = qHTS for induction of synthetic lethality in tumor cells producing 2HG: qHTS for the HT-1080-IDH1KD cell line; Potency, µM (titrated, usually from 46.1 µM), for inactives: top-dose activity, negative = toxicity, most hits filed as cytotoxic; AID 686971, 2013; HT-1080 IDH1 knockdown viability, ATP luminescence, 48 h; 360,000 compounds, 2% hits;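 note: potency is the fitted concentration of half-maximal effect; 0% = DMSO wells and -100% = cell-free medium wells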
#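 Assay cells: HT-1080 with IDH1 knockdown, 750 per well, RPMI/5% FBS. Exposure: 48 h at 37 °C following 2 h pre-incubation. Read: CellTiter-Glo luminescence; fitted concentration-response, curve class assigned.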
# ALOX12 inh = Primary qHTS assay for inhibitors of human arachidonate 12S-lipoxygenase (ALOX12): Round 2. Polyunsaturated fatty acid lipoxygenase ALOX12 (Homo sapiens), P18054. purified 12hLO, xylenol orange hydroperoxide absorbance. Potency, µM (series often up to 108 µM), inactives show top-dose activity change, negative = inhibition, most hits filed as inhibitors. 580,000 compounds, 1.1% hits. AID 1671190, 2021; note: potency is the fitted concentration of half-maximal effect
# Target sequence (P18054 whole entry, looked up): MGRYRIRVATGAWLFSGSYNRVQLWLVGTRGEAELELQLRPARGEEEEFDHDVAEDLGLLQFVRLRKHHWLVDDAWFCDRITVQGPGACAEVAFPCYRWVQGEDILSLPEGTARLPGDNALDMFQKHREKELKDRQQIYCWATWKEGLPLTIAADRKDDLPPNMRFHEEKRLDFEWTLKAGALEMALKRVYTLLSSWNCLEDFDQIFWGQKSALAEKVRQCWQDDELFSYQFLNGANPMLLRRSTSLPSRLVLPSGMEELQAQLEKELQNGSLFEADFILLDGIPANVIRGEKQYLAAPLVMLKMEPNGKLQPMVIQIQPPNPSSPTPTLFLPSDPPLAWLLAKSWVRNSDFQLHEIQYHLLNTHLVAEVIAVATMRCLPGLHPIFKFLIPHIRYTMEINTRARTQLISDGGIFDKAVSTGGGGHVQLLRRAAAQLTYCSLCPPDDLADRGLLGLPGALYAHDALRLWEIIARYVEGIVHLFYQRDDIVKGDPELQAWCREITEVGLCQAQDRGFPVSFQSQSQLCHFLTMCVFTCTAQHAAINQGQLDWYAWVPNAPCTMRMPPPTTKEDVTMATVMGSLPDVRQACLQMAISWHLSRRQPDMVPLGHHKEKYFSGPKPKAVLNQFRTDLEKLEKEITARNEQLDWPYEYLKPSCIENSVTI
#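 Purified human 12hLO at 150 nM in 25 mM Hepes, 0.01% Triton X-100, pH 7.0, preincubated 15 min at room temperature with compound. Reaction started with 40 uM arachidonic acid, 30 min at room temperature. Hydroperoxide measured by Fe-xylenol orange, 573/405 nm absorbance ratio.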
# DT40 TDP1 no CPT = qHTS for Inhibitors of human tyrosyl-DNA phosphodiesterase 1 (TDP1): qHTS in cells in absence of CPT | 420,000 compounds, 15% hits | AID 686978, 2013 | DT40 Tdp1-/- hTDP1 cells, no CPT, ATP luminescence, 48 h | Potency, µM (top dose mostly 46.2 µM), inactives show top-dose activity change, negative = growth inhibition, hits mostly inhibitors; note: potency is the fitted concentration of half-maximal effect; nearly all actives have a fitted effect of over 55% in size
#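 DT40 Tdp1-/-;hTDP1 cells, no CPT (DMSO vehicle only), 400 cells/well; compounds pin-transferred; ≥48 hr, 37 °C; CellTiter-Glo 30 min RT dark, luminescence read.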
# HT1080NT lethal = qHTS for induction of synthetic lethality in tumor cells producing 2HG: qHTS for the HT-1080-NT fibrosarcoma cell line. HT-1080-NT fibrosarcoma viability, CellTiter-Glo ATP luminescence, 48 h. Potency, µM (top dose mostly 46.1 µM), without a hit: at the highest dose activity, negative = less viability, actives largely listed as cytotoxic. 360,000 compounds, 1.6% hits;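 note: NT is the 2HG producing partner of a matched IDH1 knockdown line; potency is the fitted concentration of half-maximal effect; 0% = DMSO-treated cells and -100% = media-only wells without cells; nearly all actives have a fitted effect of over 55% in size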
#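 HT-1080-NT; 750 cells/well; 5% FBS RPMI; 48 h compound, 37 degrees C; CellTiter-Glo luminescence; curve fitting and curve-class assignment.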
# IL-1B inflam inh = qHTS for Inhibitors of Inflammasome Signaling: IL-1-beta AlphaLISA Primary Screen; 360,000 compounds, 4.7% hits; activity change, % at 57.5 µM; THP-1 LPS/ATP IL-1B secretion, AlphaLISA, 16 h; active compounds read low; in the data active = activity change below about -50%; inconclusive = mostly about -30% to -49%
#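 Secreted IL-1B measured by AlphaLISA bead assay after 16 h compound exposure of THP-1 cells; compounds (final up to 57.5 uM) added 1 h before LPS (250 ng/mL) and ATP (1.25 mM) stimulation; lower signal means less secretion.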
# * hit, by the source's call; ? = inconclusive; . = not tested or not shown. This excerpt belongs to a sample that is enriched for hits. Unless noted, calls come from the whole dose curve; as a rule, active = well fitted curve in the direction sought with a large enough effect; inconclusive = small, poorly fitted or top-dose-only effect, or another doubt; inactive = no such curve, though single readings can be large; an effect the other way counts as inactive or inconclusive. Unless noted, % is set by controls: 0 for no effect and ±100 for the full control effect.
SMILES,TDP1 cell CPT,HT1080 IDH1KD tx,ALOX12 inh,DT40 TDP1 no CPT,HT1080NT lethal,IL-1B inflam inh
CCc1[nH]c2ccc(CNC(=O)Cc3cnc4c(C)cccn34)cc2c1C,.,.,43.3%,.,.,.
OCCC1CN(Cc2ccc(-c3ccco3)cc2)CCN1Cc1ccsc1 (stereo not given),?,-2.4%,-3.5%,?,-10.4%,-61.2*
CC(=O)c1cnn(-c2cc(Nc3ccc(F)cc3)nc(C)n2)c1C,.,.,-12.8%,.,.,.
CCN(CC)CCOC(=O)c1ccc(NC(=O)Cn2ncc3c([nH]c4ccc(C)cc43)c2=O)cc1,4.11µM*,.,?,3.26µM*,.,.
Cc1ccc(Cn2cc(S(=O)(=O)c3ccc(C)cc3)c(=O)c3cc(F)c(N4CCCC4)cc32)cc1,?,.,7.9%,?,.,.
Nc1nc(CN2CCN(Cc3ccc4c(c3)OCO4)CC2)nc(Nc2ccccc2Cl)n1,.,.,-2.3%,.,.,.
COc1ccc(-c2nn(-c3ccccc3)cc2CN(C)CCn2ccnc2C)c(F)c1,18.4µM*,-4.7%,4.7%,?,0.0%,?
Cc1ncoc1C(=O)NCC1Cn2cccc2C(=O)N1CC(C)C (stereo not given),.,.,32.8%,.,.,.
CC(C)CCNC(=O)Cn1nc2n(c1=O)CCCCC2,.,.,44.4%,.,.,.
Cc1cccn2c(=O)c(/C=C(\C#N)c3nc4ccccc4n3C)c(Oc3ccc(Br)cc3)nc12,10.3µM*,.,-23.4%,6.51µM*,.,.
CS(=O)(=O)c1ccc(C2=C(c3ccccc3)C(=O)OC2)cc1,-12.0%,13.3%,-0.9%,-8.4%,-0.4%,6.2
Cn1cnc2nc(Cl)nc(Cl)c21,1.64µM*,?,?,1.16µM*,?,-93.5*
CN1C(=O)CCC2(CNC(=O)C3CC3)CCCC=C12 (stereo not given),.,.,11.3%,.,.,.
COc1ccccc1C1C=C(c2ccc(C)cc2)Nc2nnnn21 (stereo not given),18.4µM*,-13.6%,-28.6%,20.6µM*,-4.8%,?
Cn1nc(-c2ccc(Cl)cc2)c2cc(C(=O)N3CCN(c4ccccn4)CC3)sc21,5.8µM*,-2.0%,.,5.8µM*,-9.4%,1.2
COc1ccc(C(=O)N(Cc2ccco2)Cc2ccccc2F)cc1Cl,20.6µM*,.,?,16.4µM*,.,.
CCCCCc1c(-c2ccc(F)cc2)ncn1CCc1ccccc1OC,9.2µM*,?,-38.7%,18.4µM*,?,-50.8*
Cc1csc(/C(C#N)=N/O)n1,14.6%,6.5%,15.2%,6.0%,-1.3%,8.7
COc1cc(CC(=O)Nc2ccc(S(=O)(=O)N(C)C)cc2)cc(OC)c1OC,?,2.8%,?,-24.9%,3.0%,24.0
CCN(CC)S(=O)(=O)c1ccc(Cl)c(C(=O)OC2CC(C)OC2=O)c1 (stereo not given),-16.9%,8.8%,-1.6%,1.8%,?,9.2
CCS(=O)(=O)c1ncc(Cl)c(C(=O)NCc2ccccc2)n1,?,.,-14.3%,2.31µM*,.,.
S=C(NCCc1ccc(Cl)cc1Cl)NC1CCCCC1,.,.,17.8µM*,.,.,.
Cc1cc(C)c(NC(=O)Cn2c(=O)n(Cc3ccc4c(c3)OCO4)c(=O)c3ccccc32)c(C)c1,-26.7%,.,-1.3%,?,.,.
Cc1ccc(CCNc2ncnc3onc(-c4ccc(F)cc4)c23)cc1,-1.1%,.,0.0%,2.2%,.,.
CCn1nnc2cc(C(=O)O)ccc21,-4.0%,17.2%,-2.1%,-13.9%,16.9%,-5.2
